NALP1 inh: NALP1 inhibition; hit rate 0.61% among 280,000; S. cerevisiae NALP1/ASC/caspase-1 growth, X-gal OD620, 72 h; inhibition, % at 10 µM; in the data active = inhibition mostly above about 24%, no sharp cut-off; inactive = mostly below about 32%
CHT PAM: allosterically activates the human high affinity choline transporter | B-score at 10 µM | Q9GZV3 | CHT-expressing cells, membrane potential dye, choline EC20; hits give high values; LV-AA mutant CHT in HEK293 cells | hit rate 0.49% among 310,000;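 active = initial fluorescence not abnormally high and integrated response B-score, plate-corrected, over 3 SD above library mean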
Target sequence (Q9GZV3 whole entry, looked up): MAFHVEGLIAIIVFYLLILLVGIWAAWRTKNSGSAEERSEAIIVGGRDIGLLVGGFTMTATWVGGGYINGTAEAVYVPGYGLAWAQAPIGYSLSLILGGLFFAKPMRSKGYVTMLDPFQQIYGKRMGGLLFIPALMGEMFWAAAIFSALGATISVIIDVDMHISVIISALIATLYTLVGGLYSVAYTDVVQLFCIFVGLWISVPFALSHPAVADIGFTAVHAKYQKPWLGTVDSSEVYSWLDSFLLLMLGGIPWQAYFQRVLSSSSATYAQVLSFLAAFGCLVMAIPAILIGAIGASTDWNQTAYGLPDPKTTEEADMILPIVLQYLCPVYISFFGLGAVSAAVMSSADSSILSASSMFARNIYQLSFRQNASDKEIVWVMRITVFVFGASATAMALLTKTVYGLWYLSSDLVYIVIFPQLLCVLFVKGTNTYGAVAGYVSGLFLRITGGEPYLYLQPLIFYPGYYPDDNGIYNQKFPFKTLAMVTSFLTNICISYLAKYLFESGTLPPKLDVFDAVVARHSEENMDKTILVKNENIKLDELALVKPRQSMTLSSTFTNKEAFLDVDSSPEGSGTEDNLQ
SUMO Mot1 rescue: inhibitors of SUMOylation pathway: yeast Mot1-301 growth rescue. S. cerevisiae Mot1-301 growth rescue, ATP luminescence, 38.5C; percent above DMSO median, 100 means doubled. growth rescue, % at 18.8 µM. hit rate 1% among 320,000;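 active = every valid replicate shows activation above 250% relative to neutral control wells; inactive = the rest, any valid replicate at or below 250%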;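 also: OY570 slx delta 5 strain wells were the positive control but not used for scaling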
NALP3 yeast inh: NALP3 inhibition in yeast; Yeast reconstituted NLRP3/ASC/caspase-1, beta-gal luminescence, 24 h; inhibition, % at 10 µM; hit rate 0.39% among 330,000; AID 2825;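 active = inhibition of 50% or more; inactive = inhibition below 50%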;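 also: plate controls were induced DMSO wells for no effect and uninduced yeast grown without galactose for full effect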
CHT block: inhibits the human high affinity choline transporter; B-score at 10 µM; CHT-expressing cells, membrane potential dye, choline response; hits give low values; hit rate 0.86% among 310,000;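 active = B-score over 3 SD under the library average, and starting fluorescence ratio not unusually high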;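 also: choline stimulus applied at its EC90 after an EC20 pre-addition; B-score computed on integrated fluorescence ratio after choline addition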
Bfl-1 A1 inh: inhibitors of the anti-apoptotic protein A1, read as caspase activation. MEF A1-2A-BIM cells, Caspase-Glo 3/7 luminescence, 3 h; percent of clofoctol response, vehicle zero. caspase activation, % (test concentration not listed). hit rate 0.066% among 330,000. AID 2462;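 active = over half of replicate activation scores above 10%, or exactly half above 10 with the replicate mean above 10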
Mot1 SUMO dose: inhibits SUMO pathway, affecting Mot1-301 yeast growth | shares compounds with SUMO Mot1 rescue | S. cerevisiae Mot1-301 galactose growth, ATP luminescence, 24 h; -100 = growth of slx-deleted rescue strain | growth activity, percent, % at 42 µM | 2,300 tested, under 10 active | AID 493004;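 active = Signal drops as the depositor expects, and the fitted half-maximal dose is no more than ten times the top valid tested dose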;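 also: more negative values mean stronger growth rescue toward the control strain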
* marks the source's active call; other numbers are inactive results; i = inactive; u = inconclusive; x = not tested or not shown; + = active, no number. An excerpt weighted towards active compounds, which were near 3% of everything screened.

SMILES | NALP1 inh | CHT PAM | SUMO Mot1 rescue | NALP3 yeast inh | CHT block | Bfl-1 A1 inh | Mot1 SUMO dose
Cc1ccc(C(=O)CCC(=O)OCC(=O)N(CC(C)C)c2c(N)n(Cc3ccccc3)c(=O)[nH]c2=O)cc1 | x | i | -10 | -1 | i | 1 | x
Cc1cc(-c2ccc(C(C)C)c(S(=O)(=O)N3CC(=O)Nc4ccccc43)c2)on1 | 15 | i | 581* | 19 | i | 2 | -1
CCn1c(SCC(=O)N2CC(C)OC(C)C2)nc2c([nH]c3ccccc32)c1=O (centres undefined) | 14 | i | -2 | 21 | i | -1 | x
Cc1ccc(C(=O)NCCCNC(=O)c2ccc(C)nc2)cc1 | 7 | i | 424* | 5 | i | 0 | 0
Nc1cc(=O)[nH]c(=O)n1CCc1ccccc1 | -52 | i | 542* | 25 | i | 1 | 0
N#CCCN(C(=O)COC(=O)c1ccc(S(=O)(=O)Nc2ccccc2)cc1)c1ccccc1 | 20 | i | + | -5 | i | -1 | 0
Cc1c(Cl)c([N+](=O)[O-])nn1CC(=O)N1CCCC1 | 18 | i | -18 | -9 | i | 0 | x
CCCCOc1ccc(C(=O)N(CC)CC(=O)NCc2cccs2)cc1 | 27 | i | 2 | 17 | i | 0 | x
Cc1ccc(C)c(NC(=O)COC(=O)c2ccc3c(c2)OCO3)c1 | 9 | i | 975* | 20 | i | 0 | 0
O=C(O)CCSc1ccc([N+](=O)[O-])cc1[N+](=O)[O-] | 4 | i | 363* | -1 | i | 0 | -1
CC(C)C(NC(=S)Nc1ccccc1)C(=O)O (centres undefined) | 22 | i | 956* | 9 | i | -1 | -1
CC(C)C[C@H](N)C(=O)N1CCC(C(=O)N[C@H](C(=O)NCc2ccc(F)cc2)C(C)C)CC1 | -4 | i | 370 | 8 | i | 0 | x
COc1ccc(CCn2c(=N)c(C(=O)NCC3CCCO3)cc3c(=O)n4ccccc4nc32)cc1 (centres undefined) | 5 | i | 8 | 9 | i | 0 | x
O=C(Nc1ccc(NC(=O)c2cccs2)cc1)c1cccs1 | 6 | i | 19 | 2 | i | -3 | x
CN(CC(=O)Nc1ccccc1Sc1ccccc1)Cc1nc2ccccc2c(=O)[nH]1 | -7 | i | 704* | -3 | i | 0 | 0
O=c1c2ccccc2ncn1Cc1ccc2c(c1)OCO2 | 12 | i | 428* | 26 | i | 0 | 1
O=C(c1ccc(N2CCCS2(=O)=O)cc1)N1CCN(c2ccc(F)cc2)CC1 | 4 | i | -5 | 5 | i | 0 | x
CCCCN(C(=O)C1=COCCO1)c1c(N)n(Cc2ccccc2)c(=O)[nH]c1=O | x | i | 521* | 23 | i | -1 | -1
CC1CN(CCCOc2ccc([N+](=O)[O-])cc2)CC(C)O1 (centres undefined) | 23 | i | 463* | 16 | i | 0 | 1
CN(CC(=O)NC(c1ccccc1)c1ccccc1)Cc1nc2ccccc2c(=O)[nH]1 | -5 | i | -4 | 6 | i | 0 | x
COc1ccccc1N1CCN(C(=O)c2ccc(N3CCCCS3(=O)=O)cc2)CC1 | 32 | i | 607* | 5 | i | 0 | 1
COc1ccc(CNC(=O)c2cc(=O)c3cc(C)cc(C)c3o2)cc1 | 23 | i | + | 6 | i | 0 | 1
CC(C)C(=O)NCCSc1c[nH]c2ccccc12 | 35 | i | 598* | -1 | i | 1 | 0
Cc1cc(C(=O)NN)n[nH]1 | x | i | 590* | 19 | i | 1 | 0
COc1ccc(CN2CCCCCC2)cc1 | 11 | i | 487* | 14 | i | 0 | 0
SMILES | NALP1 inh | CHT PAM | SUMO Mot1 rescue | NALP3 yeast inh | CHT block | Bfl-1 A1 inh | Mot1 SUMO dose
COC(=O)c1ccc(OC)c(CSc2nnc(COc3ccc(OC)cc3)o2)c1 | 34 | i | x | 10 | i | 1 | x
CCOC(=O)c1sc(NC(=O)CSc2n[nH]c(-c3ccccc3)n2)c(C#N)c1C | 20 | i | 472* | 26 | i | -3 | 0
CC(=O)Nc1ccc(S(=O)(=O)N(C)CC(=O)Nc2ccc(Br)cc2F)cc1 | x | i | 513* | 10 | i | 1 | 0
O=[N+]([O-])c1cc([N+](=O)[O-])c(Oc2ccc(Cl)c3cccnc23)cc1NN1CCCCC1 | 4 | i | -1 | 14 | i | 0 | x
CN(CC(=O)NCc1ccco1)CC(=O)Nc1cc(S(C)(=O)=O)ccc1Cl | x | x | x | 10 | x | x | x
Cc1cccc(CSc2ccc(-c3ccco3)nn2)c1 | 29 | i | 668* | 24 | i | -2 | 0
O=C(COC(=O)C1CCN(c2ccc(C(F)(F)F)cn2)CC1)Nc1cc(F)ccc1F | x | i | 14 | 27 | i | -1 | x
COc1ccc([C@H]2C(C(=O)O)=C[C@@H](C(C)(C)C)N2S(=O)(=O)c2ccccc2)cc1 | x | x | -5 | -1 | x | -1 | x
Cc1ccc(C(=O)NCCC(=O)N2CCOCC2)cc1 | 7 | i | -11 | 1 | i | 1 | x
O=C(O)c1ccc(/C=N/NC(=O)c2ccc(F)cc2)cc1 | x | i | -2 | 9 | i | u | x
COc1ccccc1NC(=O)c1ccccc1NS(=O)(=O)c1cccs1 | -5 | i | -13 | -12 | i | -1 | x
CCn1cc([N+](=O)[O-])c(C(=O)N2CCCc3ccccc32)n1 | 21 | x | x | 5 | x | x | x
CCOc1ccc(NC(=O)CC2C(=O)N(c3ccccc3)C(=S)N2Cc2ccccn2)cc1 (centres undefined) | -6 | i | + | 6 | i | 0 | 0
COc1ccccc1-n1nnnc1SCC(=O)Nc1ccc(C)c(N)c1 | 7 | i | 455* | 7 | i | 0 | 0
Cc1c(C(=O)N(C)C(C)c2ccccn2)oc2c(F)cccc12 (centres undefined) | 19 | i | -8 | 32 | i | 0 | x
Cc1cc(OC(C)C(=O)N2C[C@H]3C[C@@H](C2)c2cccc(=O)n2C3)c2c(C)c(C)c(=O)oc2c1 (some centres undefined) | 8 | i | -11 | 15 | i | 0 | x
CN(C)c1ccc(/C=C(/NC(=O)c2ccccc2)C(=O)N2CCCC2)cc1 | -7 | i | 0 | 9 | i | 0 | x
CC(=O)N1CCN(S(=O)(=O)c2cccc(C(=O)NCc3ccc(F)cc3)c2)CC1 | x | x | -6 | 10 | x | -2 | x
Cc1ccc(C)c(N2CCN(C(=O)CCS(=O)(=O)c3ccc4c(c3)NC(=O)C(C)S4)CC2)c1 (centres undefined) | 13 | i | 69 | 4 | i | 1 | x

Source: PubChem BioAssay
